An excerpt weighted towards active compounds, which were near 21% of everything screened.
CHX counter: counter-screen for Shiga toxin inhibitors: cycloheximide protein synthesis inhibition. cell reporter, cycloheximide protein synthesis inhibition counterscreen. max response, %. hit rate 12% among 300,000. AID 2314; in the data active means max response mostly above about 13%, no sharp cut-off; inactive means mostly below about 14%; further: read at 38.3 µM for the half of the compounds with a filed dose; 0% is about no effect
Pf growth 96h: P. falciparum growth inhibition at 96 hours. P. falciparum luciferase reporter growth, 96 h. AID 504834. hit rate 6.9% among 320,000. Potency, µM (top dose mostly 28.7 µM), for inactives: top-dose activity change, negative = inhibition, usual class: inhibitors; further: potency means the concentration at half of the fitted maximal effect; on the % scale 0 is the no-effect control and ±100 the full control effect
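Erythrocytes infected with luciferase-expressing P. falciparum were dispensed at 2% hematocrit and 0.05% parasitemia (final), then incubated with compounds 96 hours at 37 C in 5% CO2. Luminescence after detection reagent addition reported growth.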
HCV inhibitor: blocks hepatitis C virus | Huh7.5.1 HCVcc-Cre infection, luciferase reporter, 44 h | Potency, µM (highest dose often 41.8 µM), without a hit: at the top dose activity change, negative = inhibition, hits mostly inhibitors | hit rate 3.4% among 340,000 | AID 651820; further: potency means the concentration at half of the fitted maximal effect; on the % scale 0 is the no-effect control and ±100 the full control effect
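1,000 cells/well; 4 h culture; + compound; + HCVcc-Cre (~0.5 moi); 44 h; luciferase substrate, RT 15 min; read 15 sec.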
Shiga toxin inh: inhibitors of Shiga toxin in Vero cells | Vero cells, Shiga toxin protein synthesis inhibition reporter | inhibition, % at 38.7 µM | hit rate 9.2% among 290,000 | AID 2315; in the data active means inhibition mostly above about 28%, no sharp cut-off; inactive means mostly below about 43%; further: 0% is about no effect
HCMV inh: blocks human cytomegalovirus replication; AID 1259415; activity change, negative = inhibition, % at 57.5 µM; HFF cells, HCMV-luciferase reporter, 72 h; hits give low values; hit rate 4.5% among 410,000; in the data active means activity change below about -60%; inconclusive means no clear call, values can overlap the other calls; inactive means above about -39%; further: on the % scale 0 is the no-effect control and ±100 the full control effect
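Two compound doses tested in HFFs infected with HCMV-luciferase, MOI 1 PFU/cell, 72 h at 37C. Lysate luminescence read with OneGlo; data normalized against buffer-only and 10uM Salinomycin inhibitor controls.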
Pf growth 48h: inhibits P. falciparum growth in the first generation, 48 h | Potency, µM (top dose mostly 28.7 µM), for the others: at the highest dose activity change, negative = inhibition, hits mostly inhibitors | P. falciparum luciferase growth in erythrocytes, 48 h | hit rate 5.9% among 310,000; further: potency means the concentration at half of the fitted maximal effect; on the % scale 0 is the no-effect control and ±100 the full control effect
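Read-out is firefly luciferase luminescence from an integrated reporter in P. falciparum, so falling signal marks reduced parasite growth. Infected erythrocytes were at 2% hematocrit and 0.1% parasitemia (final) in Albumax-supplemented RPMI 1640.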
An asterisk follows results filed as active; ? = inconclusive; nt = not tested or not shown. Unless noted, the call rests on the fitted dose curve; in most records, active means well fitted inhibition curve with a large enough effect; inconclusive means small, poorly fitted or top-dose-only effect, or another doubt; inactive means no such curve, though single readings can be large or run the other way.

SMILES	CHX counter	Pf growth 96h	HCV inhibitor	Shiga toxin inh	HCMV inh	Pf growth 48h
COc1ccc(OC)c(-c2cc(C3CCN(c4cc(Cl)nc(N)n4)CC3)[nH]n2)c1	-1	?	?	-14	-89*	?
O=C(c1cc(-c2cccnc2)nc2ccccc12)N1CCCc2ccccc21	-4	10µM*	?	-6	?	?
Cc1ccc(C2C(C#N)=C(N)N(c3cccnc3)C3=C2C(=O)CCC3)s1 (centres undefined)	11	6%	12%	51*	?	5%
CCOC(=O)C1=C(C)Nc2nnnn2C1c1ccccc1Cl (centres undefined)	-1	-19%	2%	-6	-31	-27%
CSc1ccc(/C=C(\C#N)C(=O)NC2CCCCC2)cc1	1	?	?	-4	33	15%
CCOC(=O)COc1ccccc1/C=N\NC(=O)c1cc2c(ccc3ccccc32)o1	-3	?	-13%	17	-32	-19%
COc1cc(OC)cc(C(=O)NC(=S)NNC(=O)Cc2cccs2)c1	2	0%	?	20	38	-17%
COc1ccccc1N1C(=O)C2C(C(=O)c3ccccc3)=NN(c3ccccc3OC)C2C1=O (centres undefined)	-1	-1%	-11%	-1	-22	12%
Oc1ccc2c(c1)c1ccccc1c1ncccc21	nt	nt	11µM*	nt	13	nt
CCN(Cc1ccccc1)C(=O)CCc1nnc(CCCc2ccccc2)o1	22*	-1%	1%	57*	-8	29%
CC(C)Nc1nc(NC(C)C)nc(N(C)N)n1	8	3.7µM*	5.6µM*	-9	14	nt
CCOC(=O)c1ccc(NC(=O)CC(C)n2nc(C)cc2C)cc1 (centres undefined)	nt	nt	nt	nt	-12	nt
OC(c1ccc(-c2ccccc2)cc1)c1ncc(-c2ccc(C(F)(F)F)cc2)[nH]1 (centres undefined)	nt	nt	nt	nt	-18	nt
O=C(c1ccc(NC(=S)NCc2ccco2)cc1)N1CCOCC1	-2	-39%	?	-3	-12	4%
Cc1cccc(S(=O)(=O)N2CCCc3ccccc32)c1	11	0%	1%	-7	17	-45%
COc1ccc(CC(=O)N2CCCc3ccccc32)cc1	54*	?	16%	99*	5	38%
COc1cc(C(=S)N2CCCC2)ccc1OS(=O)(=O)c1ccc(NC(C)=O)cc1	3	126%	10µM*	31	-36	2.1µM*
COc1cc(/C=N/NC(=O)c2cc(-c3ccccc3)nc3ccccc23)ccc1O	23*	36%	-9%	45*	-67*	-40%
CCC(=O)Nc1ccc(Cl)c(NC(=O)c2cccc(OC)c2)c1	-2	14%	?	2	-88*	-6%
Fc1cccc(-c2oncc2-c2nnnn2-c2ccc(Cl)cc2)c1	-1	5%	6%	12	-67*	2%
COc1ccccc1OCc1ccc(C(=O)Nc2ccc(C)c(C)c2)o1	nt	nt	nt	nt	54	nt
CCN(CC)c1ccc2cc(/C(N)=N/NC(=O)c3cccs3)c(=O)oc2c1	14	69%	nt	9	nt	17%
COc1ccc(NC(=O)C2CCC(C(C)(C)C)CC2)cc1S(=O)(=O)N1CCOCC1 (centres undefined)	nt	13µM*	?	nt	-7	?
CC(CC(=O)Nc1ccc2c(c1)c(=O)n(C)n2Cc1ccc(Cl)cc1)C(F)(F)F (centres undefined)	nt	nt	nt	nt	-72*	nt
COc1ccc(C2C(CC(=O)O)=C(O)C(=O)N2c2ccccc2)cc1 (centres undefined)	28*	?	11%	38*	18	14%
N#C/C(=C\c1ccc[nH]1)C(=O)Nc1ccccc1Cl	33*	-26%	5%	61*	108	37%
Cc1cccc(/C=N/NC(=O)c2cc(Br)ccc2OCc2ccccc2)n1	-6	-5%	?	20	-35	?
CCOc1cc(N2CCOCC2)c(OCC)cc1NC(C)C(=O)N1CCC(C)CC1 (centres undefined)	-2	?	8%	-7	-30	10µM*
COc1ccc(CNC(=O)C2CCN(S(=O)(=O)c3cn(C)cn3)CC2)cc1	nt	nt	nt	nt	-15	nt
